Source: PubChem BioAssay AID1835 (Johns Hopkins Ion Channel Center, 2009)
About 750 (31%) of roughly 2,400 compounds were called active. The list shows a part of the results. A number with no mark means an inactive call.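 The calls were made as follows: active = median signal gain over dofetilide-blocked control wells reaching their mean plus 3 SD, so readout 1 at least 0; inactive = the rest.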

Each compound was assayed against Voltage-gated inwardly rectifying potassium channel KCNH2 (Homo sapiens) (UniProt Q12809) (assay: hERG protection against dofetilide inhibition, confirmation, cell-based, thallium flux, duplicate retest, dofetilide IC70 (AID 1835)). Settings: hERG cell line, FluxOR thallium flux, dofetilide-blocked; at 10 µM; active compounds read high.
Sequence of Voltage-gated inwardly rectifying potassium channel KCNH2 (Homo sapiens) (Q12809 whole entry, looked up): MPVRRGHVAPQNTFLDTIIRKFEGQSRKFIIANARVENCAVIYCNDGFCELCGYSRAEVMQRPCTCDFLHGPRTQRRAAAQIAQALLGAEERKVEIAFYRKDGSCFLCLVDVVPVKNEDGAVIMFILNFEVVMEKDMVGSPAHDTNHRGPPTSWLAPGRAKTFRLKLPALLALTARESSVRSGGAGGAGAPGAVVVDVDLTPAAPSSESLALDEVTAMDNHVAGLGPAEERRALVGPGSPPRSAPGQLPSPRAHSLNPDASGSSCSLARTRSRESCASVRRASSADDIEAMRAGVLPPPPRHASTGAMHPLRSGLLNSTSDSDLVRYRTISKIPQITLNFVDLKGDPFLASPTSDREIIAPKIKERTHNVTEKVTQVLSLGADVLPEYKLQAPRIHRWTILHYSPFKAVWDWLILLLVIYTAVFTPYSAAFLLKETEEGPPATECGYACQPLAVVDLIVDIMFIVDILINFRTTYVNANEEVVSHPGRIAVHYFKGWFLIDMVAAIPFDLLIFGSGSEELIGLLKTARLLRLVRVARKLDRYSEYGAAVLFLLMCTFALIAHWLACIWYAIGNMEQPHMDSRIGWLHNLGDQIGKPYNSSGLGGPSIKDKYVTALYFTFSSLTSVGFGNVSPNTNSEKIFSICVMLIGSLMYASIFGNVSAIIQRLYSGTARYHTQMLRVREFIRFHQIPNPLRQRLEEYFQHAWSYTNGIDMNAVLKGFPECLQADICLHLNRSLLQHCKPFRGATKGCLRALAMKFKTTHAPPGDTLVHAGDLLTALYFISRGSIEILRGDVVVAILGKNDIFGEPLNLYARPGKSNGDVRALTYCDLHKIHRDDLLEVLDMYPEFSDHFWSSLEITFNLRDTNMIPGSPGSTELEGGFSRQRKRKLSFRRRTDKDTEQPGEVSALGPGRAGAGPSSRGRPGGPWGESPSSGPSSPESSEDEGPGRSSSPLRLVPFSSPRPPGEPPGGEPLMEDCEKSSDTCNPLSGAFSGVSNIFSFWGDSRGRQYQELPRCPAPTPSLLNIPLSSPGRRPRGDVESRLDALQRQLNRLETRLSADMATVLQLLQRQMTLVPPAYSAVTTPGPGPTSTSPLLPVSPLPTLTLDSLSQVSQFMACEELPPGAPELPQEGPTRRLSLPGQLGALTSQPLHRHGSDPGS

| SMILES | activity increase over dofetilide control, less the hit threshold |
| --- | --- |
| O=C(COc1ccccc1)Nc1ccc(S(=O)(=O)Nc2ccccn2)cc1 | -18% |
| CCOc1ccc(NC(=O)CS(=O)CC(=O)NC2CCCc3ccccc32)cc1 (stereo unspecified) | -7% |
| O=C1CSC(=S)N1/N=C/c1cc(Br)ccc1O | 7% (active) |
| O=C(c1ccc(C(F)(F)F)cc1)C1CCCN(C(=O)CCc2ccncc2)C1 (stereo unspecified) | -7% |
| Cn1cc(/C=N/n2cnc3scc(-c4ccc(Cl)cc4)c3c2=O)c2ccccc21 | -10% |
| O=C(CN1CCN(c2ccccc2O)CC1)NC(=O)NCc1ccco1 | -17% |
| O=C(c1cccs1)N1CCN(C23CC4CC(CC(C4)C2)C3)CC1 | -21% |
| O=C(O)c1ccccc1NC(=O)C1CCN(S(=O)(=O)c2cccc3nsnc23)CC1 | -3% |
| O=C(NC(=S)N1CCN(c2nc(-c3ccccc3)cs2)CC1)c1cncc(Br)c1 | 12% (active) |
| Cn1cc([N+](=O)[O-])c(C(=O)NCc2cc3cc(Cl)ccc3[nH]2)n1 | -12% |
| Cc1ccc(C2=NN(C(=O)CCCC(=O)O)C(c3ccc4c(c3)OCO4)C2)cc1 (stereo unspecified) | -23% |
| C=CCN(CC=C)C(=S)NC(=O)/C=C/c1ccc(OC)cc1 | 1% (active) |
| CCN(CC)C(=S)NC(=O)c1ccc(F)cc1 | -9% |
| NC(=O)c1ccsc1NC(=O)CS(=O)(=O)c1ccccc1 | -9% |
| C=CCNC(=S)Nc1nc2c(cc1C(=O)OCC)CCCC2 | -4% |
| C/C=C(\C)CN1CCN(c2cccc(C)c2C)CC1 | -24% |
| Cc1c(Cl)cccc1NC(=S)N=Nc1c(O)n(CN2CCOCC2)c2ccccc12 | 18% (active) |
| O=C1C2C3C=CC(C4CC34)C2C(=O)N1/N=C/c1ccc(-c2ccc(F)cc2[N+](=O)[O-])o1 (stereo unspecified) | -1% |
| C[C@@H]1CCCCCCCCCCC1=O | -15% |
| COc1ccc(NC(=O)CC23CC4CC(CC(C4)C2)C3)cn1 | -17% |
| COc1ccc(CNC(=O)C2CCCN2)cc1OC (stereo unspecified) | -14% |
| CCCCNC(=O)N1CCCC(C(=O)c2cc(C)c(OC)c(C)c2)C1 (stereo unspecified) | -22% |

| SMILES | activity increase over dofetilide control, less the hit threshold |
| --- | --- |
| CSc1nc2c(c(=O)[nH]1)C(c1ccc(Br)cc1)CC(=O)N2 (stereo unspecified) | 25% (active) |
| O=C(Nc1cccc2[nH]ncc12)c1ccc(F)cc1 | -7% |
| O=C(CS(=O)(=O)Cc1ccccc1)Nc1ccc(Cl)cn1 | -11% |
| O=C(COc1ccc2ccccc2c1)NNC(=O)C(=O)Nc1ccccc1 | 55% (active) |
| Cc1sc2ncnc(SCC(=O)NC(=O)c3cccn3C)c2c1C | 2% (active) |
| CC(=O)Nc1ccccc1C(=O)C(=O)Nc1ccccc1 | -23% |
| O=C(CSc1nc(-c2ccccc2)nc2ccc(F)cc12)Nc1cccc(C(=O)O)c1 | -23% |
| NC(=O)CSc1nc2ccccc2c(=O)n1CCc1ccccc1 | -8% |
| CCCCn1c(-c2csc(C(C)C)c2)n[nH]c1=S | 8% (active) |
| COC(=O)c1cc(S(=O)(=O)NCC2CCN(Cc3cc(C)ccc3C)CC2)c[nH]1 | -12% |
| Cc1ccc(CCNC(=O)c2cccc(NC3=NC4CS(=O)(=O)CC4S3)c2)cc1 (stereo unspecified) | -4% |
| CCOC(=O)C(=CNc1cc(C)ccc1[N+](=O)[O-])C(=O)OCC | -17% |
| CCOCCOCN(C#N)c1nc(OC)nc(N(C)C)n1 | -22% |
| CSc1nc(-c2ccco2)cc(C(F)(F)F)c1C#N | -17% |
| CCC(=O)Nc1ccc(N2CCOCC2)c(S(=O)(=O)Nc2ccc(OC)cc2)c1 | -26% |
| COc1cccc2sc(Nc3nnc(-c4ccccc4Cl)o3)nc12 | 16% (active) |
| CC(/C=C1\N=C(SCc2ccccc2Cl)SC1=O)=C\c1ccccc1 | -9% |
| O=C(CC1NCCNC1=O)Nc1ccc([N+](=O)[O-])cc1 (stereo unspecified) | -17% |
| Nc1nc2c(s1)CCc1c-2cnn1-c1ccccc1 | -46% |
| Cc1ccc(OCc2ccoc2C(=O)O)cc1C | 11% (active) |
| CCOC(=O)C(=CNc1cc(C)nn1C(C)(C)C)C(=O)OCC | 2% (active) |
| COC(=O)Sc1nnc(-c2ccc(Br)cc2)o1 | -2% |

| SMILES | activity increase over dofetilide control, less the hit threshold |
| --- | --- |
| Cc1ccccc1NP(=O)(c1ccccc1)c1nc2ccccc2s1 (stereo unspecified) | -8% |
| COc1ccc(C(CC(=O)N2CCOCC2)c2c(O)cc(OC)cc2OC)cc1 (stereo unspecified) | -13% |
| Cc1cccc(NC(=S)N/N=C2/CCCCc3ccccc32)c1 | -11% |
| Cc1cc(C)c(S(=O)(=O)c2ccccc2)c(OC(=O)c2c(F)cccc2Cl)n1 | -30% |
| CCOC(=O)c1[nH]c(=O)[nH]c1COC(=O)c1cc2ccccc2o1 | -2% |
| Cc1ccc(-n2ncc3c2CCCC3NC(=O)c2csnn2)cc1C (stereo unspecified) | 21% (active) |
| Cc1cccc(NC(=S)NC(=O)c2ccco2)c1C | 52% (active) |
| COc1ccc(C(=O)CC(=O)C(=O)Nc2ccc(C)c(Cl)c2)cc1 | 0% |
| CC(C)CN1C(=O)/C(=C/c2cccs2)NC1=S | 85% (active) |
| Cc1ccc(Oc2ccc(OCC(=O)NC(CC(C)C)C(=O)O)cc2)cc1 (stereo unspecified) | -20% |
| CCc1cccc(C)c1NC(=O)Cc1ccsc1 | -12% |
| COc1cccc(/C=N/Nc2nc3ccccc3[nH]2)c1O | -4% |
| CCCN1C(=O)/C(=C/c2ccc(C)s2)NC1=S | 71% (active) |
| CC(O)C(NS(=O)(=O)c1ccc(Cl)cc1)C(=O)OCc1cc([N+](=O)[O-])cc2c1OCOC2 (stereo unspecified) | -12% |
| COc1ccccc1-n1c(C)nc2cc(C(=O)NCc3ccc4c(c3)OCO4)ccc21 | -27% |
| Cc1cccc(NC(=S)NC(=O)c2cc(-c3ccccc3)nc3ccccc23)c1 | 8% (active) |
| COc1ccc(C(=O)CC(=O)C(=O)Nc2ccc(C)cc2Cl)cc1 | 35% (active) |
| N#Cc1ccc(-c2nc3ccc(Br)cc3c(=O)n2O)cc1 | 1% (active) |
| CCOc1cc(N2CCOCC2)c(OCC)cc1NC(=O)CCC1CCCC1 | -11% |
| CC1CCN(C(=S)NC(=O)c2cccs2)CC1 | 10% (active) |
| O=C(Nc1cc(Cl)ccc1O)C1CC(c2ccccc2Cl)=NO1 (stereo unspecified) | -1% |
| CCCCn1nnc(NC(=O)Cc2ccc(Cl)cc2)n1 | -3% |
